Measured values from article PMC5540273 (PLoS ONE, 2017).

Columns and labels:
Details in all cases: concentration: 1 μM,replicates: in singlicate; n = 1
MAP3K15 = tested on: MAP3K15
MAP3K1 = tested on: MAP3K1
MAP3K2 = tested on: MAP3K2
MAP3K3 = tested on: MAP3K3
MAP3K4 = tested on: MAP3K4
MAP4K2 = tested on: MAP4K2
MAP4K3 = tested on: MAP4K3
MAP4K4 = tested on: MAP4K4
MAP4K5 = tested on: MAP4K5
MAPKAPK2 = tested on: MAPKAPK2
MAPKAPK5 = tested on: MAPKAPK5
MARK1 = tested on: MARK1
MARK2 = tested on: MARK2
MARK3 = tested on: MARK3
MARK4 = tested on: MARK4
MAST1 = tested on: MAST1
MEK1 = tested on: T1, MEK1
T1 construct: gene MAP2K1

MEK2 = tested on: T2, MEK2
T2 construct: gene MAP2K2

MEK3 = tested on: T3, MEK3
T3 construct: gene MAP2K3

MEK4 = tested on: T4, MEK4
T4 construct: gene MAP2K4
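Note: KINOMEscan kinase panel screen.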

| SMILES | %Inh (MAP3K15) [%] | %Inh (MAP3K1) [%] | %Inh (MAP3K2) [%] | %Inh (MAP3K3) [%] | %Inh (MAP3K4) [%] | %Inh (MAP4K2) [%] | %Inh (MAP4K3) [%] | %Inh (MAP4K4) [%] | %Inh (MAP4K5) [%] | %Inh (MAPKAPK2) [%] | %Inh (MAPKAPK5) [%] | %Inh (MARK1) [%] | %Inh (MARK2) [%] | %Inh (MARK3) [%] | %Inh (MARK4) [%] | %Inh (MAST1) [%] | %Inh (MEK1) [%] | %Inh (MEK2) [%] | %Inh (MEK3) [%] | %Inh (MEK4) [%] |
| --- | --- | --- | --- | --- | --- | --- | --- | --- | --- | --- | --- | --- | --- | --- | --- | --- | --- | --- | --- | --- |
| Cn1cc(-c2cccc3c(N)c(C(N)=O)nnc23)cn1 | 7 | 29 | 14 | 30 | 95 | 0 | 8 | 22 | 14 | 0 | 0 | 0 | 27 | 0 | 18 | 17 | 5 | 21 | 60 | 19 |
| O=C(Nc1ccccc1)c1cccc(Oc2ccc3nccn3n2)c1 | 0 | 10 | 0 | 0 | 20 | 2 | 0 | 0 | 0 | 0 | 4 | 0 | 6 | 0 | 10 | 0 | 0 | 6 | 13 | 0 |
| Cn1ccc2ncnc(Oc3ccc(NC(=O)Nc4cnn(C(C)(C)C)c4)c(Cl)c3)c21 | 0 | 7 | 0 | 9 | 1 | 4 | 0 | 52 | 0 | 7 | 0 | 10 | 6 | 0 | 16 | 0 | 0 | 15 | 3 | 0 |
| Cn1ccc2ncnc(Oc3ccc(NC(=O)Nc4cncc(C(F)(F)F)c4)c(Cl)c3)c21 | 0 | 0 | 0 | 0 | 3 | 0 | 0 | 0 | 0 | 0 | 0 | 0 | 23 | 0 | 11 | 6 | 0 | 0 | 0 | 1 |
| CC(=O)Nc1nc2cnc(Nc3cc(NC(=O)c4cccc(CC(C)(C)C#N)c4)ccc3C)nc2s1 | 22 | 13 | 0 | 36 | 0 | 0 | 0 | 7 | 0 | 0 | 14 | 8 | 3 | 0 | 8 | 53 | 6 | 6 | 0 | 25 |
| COC(=O)c1cccc(NC(=O)NC2CCN(c3ccnc(NCc4ccc(F)cc4)n3)CC2)c1 [GSK1379860] | 0 | 24 | 8 | 0 | 22 | 0 | 0 | 0 | 0 | 0 | 0 | 0 | 0 | 0 | 0 | 0 | 0 | 0 | 0 | 0 |
| CCn1c(-c2nonc2N)nc2cncc(Br)c21 [SB-738004] | 18 | 10 | 0 | 0 | 3 | 40 | 0 | 3 | 0 | 10 | 0 | 0 | 21 | 0 | 6 | 53 | 22 | 29 | 49 | 0 |
| CNC(=O)c1ccccc1Nc1nc(Nc2cccc(CS(C)(=O)=O)c2)ncc1C.O=CO [GSK1520489] | 9 | 10 | 94.4 | 94 | 85 | 96.3 | 91 | 0 | 4 | 0 | 0 | 71 | 87 | 72 | 92.3 | 5 | 94.5 | 91.1 | 69 | 56 |
| CCOC(=O)N1CCC(n2cnc(-c3ccc(F)cc3)c2-c2ccnc(N)n2)CC1 [SB-219952] | 36 | 29 | 6 | 11 | 6 | 0 | 0 | 9 | 4 | 24 | 13 | 15 | 17 | 0 | 28 | 2 | 3 | 27 | 45 | 18 |
| CN(c1ccccc1CNc1nc(Nc2ccc3c(c2)CC(=O)N3)ncc1C(F)(F)F)S(C)(=O)=O | 0 | 0 | 61 | 63 | 6 | 17 | 42 | 0 | 13 | 0 | 0 | 53 | 37 | 80 | 67 | 0 | 1 | 0 | 93.1 | 84 |
| CSc1nccc(-c2c(-c3ccc(F)cc3)ncn2CCCN2CCOCC2)n1.Cl [SB-217146] | 0 | 0 | 23 | 1 | 0 | 0 | 0 | 0 | 0 | 0 | 0 | 15 | 0 | 40 | 20 | 6 | 30 | 43 | 33 | 16 |
| O=C(Nc1n[nH]c2cc(-c3ccco3)ccc12)C1CC1 [SB-737447] | 17 | 0 | 23 | 24 | 0 | 2 | 5 | 21 | 0 | 0 | 12 | 12 | 39 | 42 | 0 | 30 | 0 | 0 | 30 | 18 |
| O=C(NCC1CC1)c1ccc(-c2cc(C(=O)NC3CC3)ccc2F)cc1 [GW810445] | 0 | 0 | 0 | 0 | 0 | 0 | 0 | 0 | 0 | 0 | 0 | 0 | 0 | 0 | 2 | 36 | 2 | 13 | 0 | 0 |
| O=C(Nc1cccc(Oc2ccc3nccn3n2)c1)Nc1cccc(C(F)(F)F)c1 | 0 | 17 | 3 | 10 | 30 | 0 | 3 | 68 | 26 | 0 | 0 | 14 | 12 | 0 | 24 | 0 | 0 | 7 | 29 | 0 |
| C[C@@H](Oc1cc(-n2cnc3ccc(-c4ccncc4)cc32)sc1C(N)=O)c1ccccc1Cl [GSK483724] | 0 | 41 | 4 | 0 | 21 | 10 | 10 | 11 | 15 | 0 | 0 | 8 | 0 | 0 | 20 | 0 | 49 | 0 | 34 | 37 |
| Cc1ccc2c(-c3ccnc(Nc4ccc(C(F)(F)F)cc4)n3)cnn2n1 [GW819776] | 10 | 0 | 20 | 0 | 0 | 0 | 0 | 0 | 0 | 0 | 0 | 17 | 0 | 0 | 32 | 41 | 32 | 40 | 90.7 | 63 |
| Cl.Nc1n[nH]c2cc(-c3ccccn3)ccc12 [GSK2189892] | 0 | 0 | 0 | 0 | 0 | 0 | 0 | 6 | 0 | 7 | 0 | 0 | 0 | 10 | 0 | 0 | 2 | 0 | 0 | 5 |
| Cc1n[nH]c2cc(Nc3ccnc(Nc4cccc(CN5CCOCC5)c4)n3)ccc12 [GW682569] | 0 | 29 | 8 | 0 | 0 | 5 | 0 | 10 | 14 | 0 | 0 | 4 | 9 | 0 | 0 | 16 | 14 | 0 | 11 | 16 |
| C[C@@H]1CCN(C(=O)N2CCCC2)C[C@@H]1N(C)c1ncnc2[nH]ccc12 | 31 | 36 | 17 | 16 | 7 | 0 | 8 | 0 | 0 | 0 | 8 | 0 | 50 | 46 | 5 | 0 | 18 | 0 | 29 | 13 |
| OCCn1cc(-c2cnc3nnn(Cc4ccc5ncccc5c4)c3n2)cn1 | 0 | 0 | 0 | 0 | 0 | 0 | 0 | 0 | 0 | 0 | 0 | 0 | 0 | 0 | 0 | 0 | 0 | 0 | 0 | 0 |
| COc1cc2nccc(Nc3ccc(Oc4ccccc4)cc3)c2cc1OC.Cl [GI261656] | 0 | 21 | 0 | 0 | 0 | 0 | 0 | 0 | 0 | 0 | 0 | 0 | 0 | 0 | 0 | 3 | 96.9 | 92.5 | 0 | 11 |
